POLI inh – blocks human DNA polymerase iota activity; 390,000 compounds, 1% hits; Q9UNA4; Potency, µM (series often up to 115 µM), most hits filed as inhibitors; Pol iota fluorescent replication assay, 10 min; AID 588590
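Fluorescent replication assay read twice, at 0 min and 10 min after adding 50 nM (final) substrate. Enzyme (10 nM) and compounds were first incubated 15 min at room temperature; enzyme-free buffer wells were negative controls.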
FEN1 inhibitor – human FEN1 inhibition | Recombinant FEN1 flap cleavage, fluorescence, 15 min | P39748 | AID 588795 | Potency, µM (top dose mostly 114 µM), actives largely listed as inhibitors | 390,000 compounds, 0.35% hits; also: nearly all actives have a fitted effect of over 65% in size
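In this screen, 50 nM flap DNA substrate was added to 10 nM FEN1 pretreated with compound for 15 min at room temperature; cleavage was followed with reads at 0 and 15 min, and Hill fitting gave concentration–response parameters.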
POLB inh – inhibitors of human DNA polymerase beta. AID 485314. P06746. Pol beta primer extension/strand displacement, fluorescence kinetic. Potency, µM (highest dose often 114 µM), usual class: inhibitors. 340,000 compounds, 1.3% hits
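Preincubation: enzyme (10 nM) with compound, 15 min, RT. Reaction: substrate added to 50 nM final. Reads: 0 and 10 min. Analysis: normalized, Hill fit.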
Pol kappa inh – blocks human DNA polymerase kappa activity | Q9UBT6 | purified Pol kappa, fluorescent DNA synthesis assay, 10 min | Potency, µM (series often up to 107 µM), hits mostly inhibitors | 400,000 compounds, 0.53% hits | AID 588579
Target sequence (Q9UBT6 whole entry, looked up): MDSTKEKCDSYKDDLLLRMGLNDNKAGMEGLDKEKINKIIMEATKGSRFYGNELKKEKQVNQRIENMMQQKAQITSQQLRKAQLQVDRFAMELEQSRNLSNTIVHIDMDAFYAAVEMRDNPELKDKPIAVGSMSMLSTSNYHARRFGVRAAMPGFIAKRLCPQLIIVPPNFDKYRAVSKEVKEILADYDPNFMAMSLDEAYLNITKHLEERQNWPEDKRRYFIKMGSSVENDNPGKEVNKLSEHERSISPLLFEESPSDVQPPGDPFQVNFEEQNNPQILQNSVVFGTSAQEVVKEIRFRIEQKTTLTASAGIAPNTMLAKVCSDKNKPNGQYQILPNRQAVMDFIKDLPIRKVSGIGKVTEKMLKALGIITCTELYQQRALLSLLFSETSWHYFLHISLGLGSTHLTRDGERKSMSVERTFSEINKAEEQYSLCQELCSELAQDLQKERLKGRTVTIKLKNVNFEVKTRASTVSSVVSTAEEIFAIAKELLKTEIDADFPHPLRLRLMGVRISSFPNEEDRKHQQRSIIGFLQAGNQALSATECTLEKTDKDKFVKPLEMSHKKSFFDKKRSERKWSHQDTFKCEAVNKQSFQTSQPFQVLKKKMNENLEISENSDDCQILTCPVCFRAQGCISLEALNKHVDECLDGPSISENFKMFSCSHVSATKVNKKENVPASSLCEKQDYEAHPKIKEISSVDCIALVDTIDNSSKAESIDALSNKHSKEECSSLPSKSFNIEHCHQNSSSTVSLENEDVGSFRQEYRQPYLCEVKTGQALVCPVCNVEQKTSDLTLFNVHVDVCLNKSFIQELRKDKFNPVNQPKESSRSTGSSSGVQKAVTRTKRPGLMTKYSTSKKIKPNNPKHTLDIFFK
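Enzyme at 10 nM met test compounds for 15 min at room temperature. Substrate addition (50 nM final) began the reaction, which was monitored by fluorescence at 0 and 10 min.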
WRN helicase inh – WRN helicase (human) inhibition | Q14191 | WRN helicase unwinding, fluorescent forked duplex, kinetic | Potency, µM (series often up to 114 µM), most hits filed as inhibitors | 360,000 compounds, 0.46% hits | AID 651768; also: nearly all actives have a fitted effect of over 55% in size
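WRN at 20 nM final preincubated with compound 15 min at room temperature; reaction started with 100 nM fluorophore/quencher forked duplex oligonucleotide and 2 mM ATP final. Unwinding followed kinetically by red fluorescence (ex 525, em 598 nm).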
Pol eta inh – blocks human DNA polymerase eta activity | Potency, µM (top dose mostly 114 µM), usual class: inhibitors | Q9Y253 | AID 588591 | 390,000 compounds, 1.2% hits | recombinant Pol eta, fluorescent DNA replication assay
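Pol eta at 10 nM preincubated with compounds 15 min at room temperature; reaction started with fluorescent substrate (50 nM final) and read kinetically at 0 and 10 min.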
Of the large screens only hits and unclear results are named; the others gave an inactive call. This is a sample that favours compounds with a hit; in the whole collection about 2.4% have one here. Calls follow the shape of the dose curve; as a rule, active = well fitted curve in the direction sought with a large enough effect; inconclusive = small, poorly fitted or top-dose-only effect, or another doubt; inactive = no such curve, though single readings can be large; an effect the other way counts as inactive or inconclusive.

COc1ccc2nc(/C(C#N)=C\c3ccc(Oc4ccc([N+](=O)[O-])cn4)cc3)[nH]c2c1	Pol eta inh inconclusive
Cc1ccc2nccnc2c1	none (no result: POLB inh, WRN helicase inh, Pol eta inh)
O=[N+]([O-])c1ccccc1/C=C/C=N/n1c(-c2ccco2)n[nH]c1=S	none
O=C(O)c1ccccc1C=NNc1ccc([N+](=O)[O-])cn1	none (no result: POLB inh)
O=C(O)CC1(CC(=O)Nc2ccccc2N2CCOCC2)CCCC1	POLB inh 10µM
N#CCSc1ncnc2sc3c(c12)CCC3	POLI inh inconclusive, POLB inh inconclusive, Pol kappa inh inconclusive, Pol eta inh 89.1µM
Cc1ccc(-n2c(O)c(/C=N/Nc3ccc(S(=O)(=O)N4CCOCC4)cc3[N+](=O)[O-])c3ccccc3c2=O)c(C)c1	POLI inh inconclusive, POLB inh 79µM, Pol eta inh 45µM
CCCCn1c(=O)c2[nH]c(C34CC5CC(CC3C5)C4)nc2n(CCCO)c1=O	none (no result: POLI inh, FEN1 inhibitor, POLB inh, WRN helicase inh, Pol eta inh)
Cc1ccc2oc(-c3cc(NC(=O)c4oc5ccccc5c4C)ccc3Cl)nc2c1	none (no result: WRN helicase inh)
O=C(Nc1cc(-c2ccc(F)c(F)c2)no1)c1ccccc1F	none (no result: WRN helicase inh)
Cc1ccccc1OCC(=O)Nc1ccccc1OCc1cc(=O)n2ccccc2n1	none (no result: WRN helicase inh)
O=C(O)c1ccc(COc2ccccc2[N+](=O)[O-])o1	POLB inh inconclusive, Pol eta inh 13µM
COc1ccc(-c2ccoc2)cc1C1C2C=CCC(C)C2C(=O)N1Cc1ccccc1 (configuration not stated)	none (no result: POLB inh, WRN helicase inh, Pol eta inh)
COc1cccc(/C=N/NC(=O)c2cc(-c3cccn3C)n[nH]2)c1	POLI inh inconclusive, POLB inh 35.5µM, Pol kappa inh inconclusive, Pol eta inh inconclusive
CC1CCC(NC(=O)c2ccc3c(c2)N(Cc2cccc(F)c2)C(=O)c2ccccc2S3)CC1 (configuration not stated)	POLI inh 89µM, Pol eta inh inconclusive (no result: WRN helicase inh)
CNc1ccccc1C(C)(C)c1cc(-c2cccc([N+](=O)[O-])c2)no1	none
Cc1cc(Br)ccc1NC(=O)COC(=O)c1ccccc1OCC(=O)N(C)C	none (no result: POLB inh, WRN helicase inh, Pol eta inh)
CC(Oc1ccccc1)C(=O)N=Nc1c(O)[nH]c2ccc([N+](=O)[O-])cc12 (configuration not stated)	POLI inh 79.4µM, Pol eta inh 35.5µM
Cc1cc(NC(=O)CSc2sc3c(O)cc(=O)[nH]c3c2C#N)ccc1Br	POLI inh 56.2µM, FEN1 inhibitor inconclusive, POLB inh inconclusive, Pol kappa inh inconclusive, Pol eta inh 28.2µM
CCC1C(=O)C(C)(C)C(=O)OC1c1ccc([N+](=O)[O-])cc1 (configuration not stated)	POLB inh 89.1µM

Source: PubChem
